Screens (PubChem)
Rows were chosen to be rich in hits. Some 2.4% of all compounds tested hit in one or more screens of this group.
Pol kappa inh-1 = blocks human DNA polymerase kappa activity; AID 588579; Q9UBT6; actives 0.53% (n = 400,000); purified Pol kappa, fluorescent DNA synthesis assay, 10 min; Potency, µM (titrated, usually from 107 µM), inactives show at the highest dose activity, negative = inhibition, usual class: inhibitors; note: potency is the fitted concentration of half-maximal effect; % is set by controls: 0 for no effect and ±100 for the full control effect
Target sequence (Q9UBT6 whole entry, looked up): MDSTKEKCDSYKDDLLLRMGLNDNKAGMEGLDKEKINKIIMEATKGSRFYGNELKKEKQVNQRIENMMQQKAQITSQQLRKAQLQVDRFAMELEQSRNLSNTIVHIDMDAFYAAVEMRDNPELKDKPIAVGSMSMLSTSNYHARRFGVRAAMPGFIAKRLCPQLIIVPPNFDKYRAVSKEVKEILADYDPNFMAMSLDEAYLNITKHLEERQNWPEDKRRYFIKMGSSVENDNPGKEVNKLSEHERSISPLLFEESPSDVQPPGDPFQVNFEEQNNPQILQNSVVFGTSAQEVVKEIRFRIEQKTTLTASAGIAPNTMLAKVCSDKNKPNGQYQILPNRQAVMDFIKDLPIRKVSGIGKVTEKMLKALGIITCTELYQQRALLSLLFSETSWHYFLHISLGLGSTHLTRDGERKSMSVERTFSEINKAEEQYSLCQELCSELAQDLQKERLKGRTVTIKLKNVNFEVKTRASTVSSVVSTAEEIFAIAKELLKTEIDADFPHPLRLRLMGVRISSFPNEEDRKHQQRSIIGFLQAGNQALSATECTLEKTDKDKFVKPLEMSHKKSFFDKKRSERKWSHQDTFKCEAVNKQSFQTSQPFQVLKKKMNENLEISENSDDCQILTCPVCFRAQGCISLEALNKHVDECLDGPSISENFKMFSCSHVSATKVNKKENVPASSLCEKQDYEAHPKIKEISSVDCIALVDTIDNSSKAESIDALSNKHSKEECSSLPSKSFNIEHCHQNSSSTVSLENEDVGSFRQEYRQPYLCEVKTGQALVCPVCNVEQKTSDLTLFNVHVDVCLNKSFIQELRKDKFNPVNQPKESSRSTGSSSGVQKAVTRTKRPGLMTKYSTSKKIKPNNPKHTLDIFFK
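Kinetic fluorescence readout at 0 and 10 min followed reaction start with substrate at 50 nM final. Beforehand, enzyme (10 nM Pol kappa) stood 15 min with compound at room temperature; buffer-only wells were negative controls.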
Pol eta inh-1 = inhibitors of human DNA polymerase eta | Q9Y253 | actives 1.2% (n = 390,000) | recombinant Pol eta, fluorescent DNA replication assay | Potency, µM (top dose mostly 114 µM), inactives show at the top dose activity change, negative = inhibition, hits mostly inhibitors; note: potency is the fitted concentration of half-maximal effect; % is set by controls: 0 for no effect and ±100 for the full control effect
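Pol eta at 10 nM preincubated with compounds 15 min at room temperature; reaction started with fluorescent substrate (50 nM final) and read kinetically at 0 and 10 min.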
Pol iota inh = DNA polymerase iota (human) inhibition. Q9UNA4. Pol iota fluorescent replication assay, 10 min. Potency, µM (doses to about 115 µM), for the others: at the top dose activity, negative = inhibition, hits mostly inhibitors. actives 1% (n = 390,000); note: potency is the fitted concentration of half-maximal effect
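Pol iota at 10 nM preincubated 15 min with compounds at room temperature; reaction started with fluorescent substrate, 50 nM final. Fluorescence read kinetically at 0 and 10 min; buffer-only wells as negative control.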
FEN1 inhibitor = human FEN1 inhibition | P39748 | Recombinant FEN1 flap cleavage, fluorescence, 15 min | Potency, µM (top dose mostly 114 µM), inactives show at the top dose activity change, negative = inhibition, actives largely listed as inhibitors | actives 0.35% (n = 390,000) | AID 588795; note: potency is the fitted concentration of half-maximal effect; % is set by controls: 0 for no effect and ±100 for the full control effect; nearly all actives have a fitted effect of over 65% in size
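Compounds are tested as a concentration series against 10 nM FEN1; after a 15 min room-temperature preincubation, 50 nM substrate starts cleavage, with plate reads at 0 and 15 min. Normalized responses are fitted by a Hill equation.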
POLB inh = DNA polymerase beta (human) inhibition; P06746; Pol beta primer extension/strand displacement, fluorescence kinetic; Potency, µM (titrated, usually from 114 µM), for inactives: at the highest dose activity change, negative = inhibition, usual class: inhibitors; actives 1.3% (n = 340,000); note: potency is the fitted concentration of half-maximal effect; % is set by controls: 0 for no effect and ±100 for the full control effect
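Curves were derived by four-parameter Hill fits of normalized qHTS data. The kinetic fluorescent primer-extension read was taken at 0 and 10 min after 50 nM substrate, following a 15 min room-temperature preincubation of 10 nM enzyme with compounds.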
WRN inhibitor = blocks human WRN helicase | Potency, µM (doses to about 114 µM), without a hit: top-dose activity change, negative = inhibition, hits mostly inhibitors | Q14191 | actives 0.46% (n = 360,000) | WRN helicase unwinding, fluorescent forked duplex, kinetic; note: potency is the fitted concentration of half-maximal effect; % is set by controls: 0 for no effect and ±100 for the full control effect; nearly all actives have a fitted effect of over 55% in size
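Primary qHTS, 1536-well format. 20 nM WRN + compound, 15 min RT; start with 100 nM forked fluorophore/quencher duplex, 2 mM ATP (final); kinetic read ex 525/em 598 nm.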
GALK inh confirm = confirmation of human galactokinase (GALK) inhibitors | shares compounds with Pol eta inh-1 | purified GALK, Kinase-Glo ATP depletion luminescence | Potency, µM (titrated, usually from 115 µM), without a hit: top-dose activity, negative = inhibition, actives largely listed as inhibitors | actives 70% (n = 150)
Redox cycling = redox cycling activity in phenol red-HRP assay. shares compounds with Pol eta inh-1. Phenol red-HRP H2O2 redox cycling, absorbance 600 nm. Potency, µM (doses to about 115 µM), for inactives: at the top dose activity change, negative = H2O2 signal, usual class: inhibitors. actives 40% (n = 150). AID 2035
HEK293 tox = HEK-293 cytotoxicity, GALK inhibitor secondary. shares compounds with Pol eta inh-1. HEK-293 viability, ATP luminescence (CellTiter-Glo), 24/48 h. Potency, µM (top dose mostly 46.1 µM), inactives show at the top dose activity change, negative = cytotoxicity, actives largely listed as inhibitors. actives 10% (n = 170). AID 2547; note: potency is the fitted concentration of half-maximal effect; % is set by controls: 0 for no effect and ±100 for the full control effect
Pol kappa inh-2 = confirmation of human DNA polymerase kappa inhibitors; shares compounds with Pol eta inh-1; purified Pol-kappa, fluorescent strand-displacement substrate; Potency, µM, most hits filed as inhibitors; actives 76% (n = 920); AID 720501; note: potency is the fitted concentration of half-maximal effect
Pol eta inh-2 = Pol eta (human) inhibition, cherry-pick confirmation. Potency, µM, hits mostly inhibitors. Pol eta primer extension, TAMRA/BHQ fluorescence, 10 min. actives 64% (n = 2,600). shares compounds with Pol eta inh-1. AID 720502; note: potency is the fitted concentration of half-maximal effect
Active calls of the source: *; ? = inconclusive; nt = no result shown; [ ] = dose if it differs, or a comment. Calls come from the whole dose curve; as a rule, active = well fitted curve in the direction sought with a large enough effect; inconclusive = small, poorly fitted or top-dose-only effect, or another doubt; inactive = no such curve, though single readings can be large; an effect the other way counts as inactive or inconclusive.

SMILES	Pol kappa inh-1	Pol eta inh-1	Pol iota inh	FEN1 inhibitor	POLB inh	WRN inhibitor	Pol eta inh-2	others
COc1ccc(/C=C2\SC(=S)N(C(C(=O)O)c3ccccc3)C2=O)c(OC)c1 (stereo not drawn)	-9%	-23%	?	-4%	-5%	-8%	nt
O=C(O)c1ccc2nc(-c3cc4cc(F)ccc4oc3=O)[nH]c2c1	5%[60.1 µM]	35µM*	?	-7%	35µM*	nt	60*
O=C(Nc1ccc2nc3n(c(=O)c2c1)CCCCC3)c1c(F)ccc([N+](=O)[O-])c1F	8%	16µM*	?	-18%	15%	-27%[11.6 µM]	48*
Cc1occc1C(=O)Nc1cccc(/C=C/C(=O)O)c1	?	18µM*	?	6%	nt	?	27*
O=c1[nH]c(/C=C/c2ccc(Cl)cc2Cl)c([N+](=O)[O-])c(=O)[nH]1	-14%	20µM*	50µM*	4%	32µM*	-32%	76*
Cc1[nH][nH]c(=O)c1C(c1ccc(-c2ccc(Cl)c(C(=O)O)c2)o1)c1c(C)[nH][nH]c1=O	50µM*	10µM*	3.2µM*	?	-25%	?	60*	GALK inh confirm=?;Redox cycling=4.7µM*;HEK293 tox=-7%;Pol kappa inh-2=24*
N#Cc1nc(N)nc(N2CCCCC2)n1	-10%	nt	8%	-6%	nt	nt	nt
Cc1cccc(N2CC(c3nc4ccccc4n3CCC3CCCCC3)CC2=O)c1 (stereo not drawn)	0%	-24%	35%	-2%	2%	nt	nt
Cc1ccc2nc(SCC(=O)NCc3ccco3)c(C#N)cc2c1	-5%	?	-6%	9%	?	-13%	nt
CS(=O)(=O)N1Cc2ccccc2CC1C(=O)O (stereo not drawn)	?	8.9µM*	?	1%	18µM*	-11%[11.6 µM]	60*
CC(=O)Nc1ccc(NC(=O)CSc2nnc(NC(=O)c3ccc(Br)o3)s2)cc1	-29%	14µM*	?	-34%	50µM*	56µM*	?	Pol kappa inh-2=?
O=C(O)c1ccc(N/N=C/C2=C(N3CCOCC3)C(=C\c3ccccc3)/CC2)cc1	32µM*	50µM*	?	-20%	?	?	?
Cc1cccc(CNc2ncnc3ccc(-c4ccoc4)cc23)c1	4%	-11%	-10%	-7%	nt	nt	nt	GALK inh confirm=?;Redox cycling=-4%;HEK293 tox=3%
O=C(Nc1ccccc1)c1ccc(-n2nncc2-c2ccccc2)cc1	-8%	nt	-25%	-14%	nt	nt	nt
Cc1ccc(Nc2c(-c3ccc(C)s3)nc3cccc(C)n23)cc1	-4%	nt	45%	-9%	nt	nt	nt
O=Cc1cc2c3c(c1)CCCN3CCC2	-19%	nt	10%	3%	nt	nt	nt
COc1cc(OC)c(/C=C/c2ccncn2)c(OC)c1	-9%	nt	?	-4%	nt	nt	nt
Nc1nc(N)c(S(=O)(=O)c2ccccc2)c(Nc2ccc(Br)cc2)n1	-12%	-12%	8%	-12%	13%	nt	nt
c1coc(C2Nc3ccccc3C3OCCC23)c1 (stereo not drawn)	-9%	-5%	0%	5%	8%	-2%	nt
CCOc1ccc(OCc2ccc(C(=O)O)o2)cc1	-5%	13µM*	-15%	-10%	14µM*	-15%[11.6 µM]	60*
COc1ccccc1C(=O)N/C(=C/c1ccco1)C(=O)Nc1cccc(C(=O)O)c1	45µM*	20µM*	?	?	?	?	76*	Pol kappa inh-2=34*
Nc1ccc(C(=O)OCCc2ccccc2)cc1	-5%	-1%	1%	-14%	nt	0%	nt
Cc1ccc(NCc2cccn2-c2nnc(N3CCC(C(=O)NCCc4ccc(Cl)cc4)CC3)s2)cc1	4%	nt	0%	-5%	8%	nt	nt
Cc1ccc(-c2cc(C(=O)N/N=C/c3ccccc3O)n[nH]2)o1	-1%	-15%	23%	8%	-28%	-2%	nt
COc1ccc(/C=C2\SC(=S)N(NS(=O)(=O)c3ccc(C)cc3)C2=O)c(OC)c1	-9%	?	32%	-23%	?	-35%	21*
SMILES	Pol kappa inh-1	Pol eta inh-1	Pol iota inh	FEN1 inhibitor	POLB inh	WRN inhibitor	Pol eta inh-2	others
Oc1ccc(/C=N/Nc2nc(-c3cccnc3)nc3ccccc23)c(O)c1	-10%	-3%	?	-33%	?	-31%	nt
O=C(COc1ccc(/C=N/NC(=O)c2ccccc2Br)cc1)Nc1ccccc1	5%	-12%	36%	-1%	?	10%	nt
O=C(CCl)N(c1ccc(Cl)cc1)c1c[nH]c2ccccc12	-23%	?	?	-19%	-11%	-16%[11.6 µM]	nt
COC(=O)c1ccccc1NC1=C/C(=N\S(=O)(=O)c2ccc(C(=O)O)cc2)c2ccccc2C1=O	?	14µM*	1.1µM*	20µM*	32µM*	?	nt	GALK inh confirm=?;Redox cycling=12µM*;HEK293 tox=?
CC(C)(C)n1ncc2c(=O)n(Cc3ccc(F)c(F)c3F)cnc21	21%	nt	28%	-1%	nt	nt	nt
Cc1oc(C(=O)O)cc1COc1ccc2c3c(c(=O)oc2c1)CCC3	?	18µM*	-19%	-16%	35µM*	-17%[57.1 µM]	?
NC(=S)c1ccc[n+]([C@@H]2O[C@@H](COP(=O)([O-])OP(=O)(O)OC[C@H]3O[C@@H](n4cnc5c(N)ncnc54)[C@H](OP(=O)(O)O)[C@@H]3O)C(O)C2O)c1 (stereo partly drawn)	3%[60.1 µM]	nt	nt	nt	nt	nt	nt
COc1ccc([C@H]2CC(=O)c3c(O)cc(O)cc3O2)cc1O	0%	-21%	44%	-4%	-20%	-4%	nt
